Values joined by “and” are separate entries in the source; they are usually repeats but may differ in a detail not shown here. Equal values may be shown once. Records with an inconclusive call do not appear. Active and inactive are the calls of the source. Unless noted, the call rests on the fitted dose curve; in most records, active means well fitted curve in the direction sought with a large enough effect; inconclusive means small, poorly fitted or top-dose-only effect, or another doubt; inactive means no such curve, though single readings can be large; an effect the other way counts as inactive or inconclusive. Where a SMILES comes first, the peptide text is derived from it.
How the values were obtained:
[1] = system: Zika virus NS2B-NS3 protease; experiment: Primary screen GU AMC qHTS for Zika virus inhibitors (AID 1347154);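 further: 0% = no-inhibitor control and -100% = no-enzyme control; nearly all actives have a fitted effect of over 70% in size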
Outline: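 Unlinked Zika NS2B hydrophilic domain/NS3 protease domain noncovalent complex (25 nM final) in 10 mM Tris-HCl pH 8.0, 0.01% Tween 20, with AMC peptide substrate. Fluorescence (ex 340, em 450 nm) change over 15 min, room temperature; percent inhibition fitted to 4-parameter Hill equation.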

[2] = Primary qHTS for small molecule stabilizers of the endoplasmic reticulum resident proteome: Secreted ER Calcium Modulated Protein (SERCaMP) assay (AID 1508630); further: on the % scale 0 is the no-effect control and ±100 the full control effect
Outline: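 GLuc-SERCaMP-expressing SH-SY5Y cells, pretreated 16 h with compound, are challenged with thapsigargin to empty ER calcium stores; after 4 h, coelenterazine is added directly to the medium and luminescence is imaged.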

[3] = molecular target: Cytochrome P450 1A2 (Homo sapiens) (UniProt P05177); experiment: p450-cyp1a2 (AID 410; calls by dose curve;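 further: -100% = full effect of reference inhibitor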)
Sequence of Cytochrome P450 1A2 (Homo sapiens) (P05177 whole entry, looked up): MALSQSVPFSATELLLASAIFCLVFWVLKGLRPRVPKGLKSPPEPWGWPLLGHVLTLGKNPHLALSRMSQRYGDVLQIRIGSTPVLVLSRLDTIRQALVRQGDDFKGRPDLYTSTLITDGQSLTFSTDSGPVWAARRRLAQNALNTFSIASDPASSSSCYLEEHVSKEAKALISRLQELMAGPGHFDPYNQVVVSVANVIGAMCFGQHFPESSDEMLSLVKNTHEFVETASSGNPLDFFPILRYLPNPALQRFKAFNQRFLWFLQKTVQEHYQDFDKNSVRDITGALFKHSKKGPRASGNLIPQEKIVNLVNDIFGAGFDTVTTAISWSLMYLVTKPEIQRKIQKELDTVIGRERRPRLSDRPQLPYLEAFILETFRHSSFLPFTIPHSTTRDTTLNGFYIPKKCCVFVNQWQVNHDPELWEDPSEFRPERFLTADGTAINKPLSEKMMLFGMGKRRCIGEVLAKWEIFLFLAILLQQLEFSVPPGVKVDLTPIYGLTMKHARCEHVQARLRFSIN
Outline: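 20nM CYP1A2 with 100uM Luciferin-ME (at Km) in 100mM KPO4; compound preincubated 10 min, NADPH regeneration added, 60 min at room temperature. Luciferin quantified by luminescence after detection reagent; normalized to 57 uM furafylline.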

[4] = molecular target: Glucocorticoid receptor (Homo sapiens) (UniProt P04150); experiment: GR-GFP Redistribution (AID 450;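 active means compounds whose dose series gives a full or clear partial fitted curve of increased nuclear translocation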; further: potency means the concentration at half of the fitted maximal effect); details: U2OS GR-GFP nuclear translocation, laser cytometry, 2 h
Sequence of Glucocorticoid receptor (Homo sapiens) (P04150 whole entry, looked up, the tested form may be a part): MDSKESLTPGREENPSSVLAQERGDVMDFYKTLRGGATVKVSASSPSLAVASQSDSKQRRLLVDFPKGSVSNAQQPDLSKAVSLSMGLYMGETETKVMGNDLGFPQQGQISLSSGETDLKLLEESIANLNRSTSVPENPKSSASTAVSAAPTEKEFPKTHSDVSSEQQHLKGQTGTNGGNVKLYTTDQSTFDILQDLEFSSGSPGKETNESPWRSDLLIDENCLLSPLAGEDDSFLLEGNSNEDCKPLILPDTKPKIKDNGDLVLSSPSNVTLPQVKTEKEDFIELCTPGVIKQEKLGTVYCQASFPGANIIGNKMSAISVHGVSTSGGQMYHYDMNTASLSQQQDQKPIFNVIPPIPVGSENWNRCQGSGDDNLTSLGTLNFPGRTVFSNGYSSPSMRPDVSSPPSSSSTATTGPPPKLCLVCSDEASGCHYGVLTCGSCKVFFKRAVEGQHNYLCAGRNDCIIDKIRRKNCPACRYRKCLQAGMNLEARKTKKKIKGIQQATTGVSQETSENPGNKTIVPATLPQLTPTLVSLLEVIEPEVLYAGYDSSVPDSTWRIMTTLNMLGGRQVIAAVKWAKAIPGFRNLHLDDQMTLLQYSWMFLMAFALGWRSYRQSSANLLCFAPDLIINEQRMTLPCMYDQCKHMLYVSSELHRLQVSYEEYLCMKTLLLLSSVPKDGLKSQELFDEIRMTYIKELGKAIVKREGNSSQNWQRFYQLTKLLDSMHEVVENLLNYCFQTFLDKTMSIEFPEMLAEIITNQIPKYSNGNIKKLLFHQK

[5] = molecular target: Glucocorticoid receptor (Homo sapiens) (UniProt P04150); experiment: GR-EFC Redistribution (AID 451; calls by dose curve; further: potency means the concentration at half of the fitted maximal effect); details: CHO-K1 GR-EFC translocation, beta-gal luminescence, 2 h
Outline: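 CHO-K1 cells stably expressing nuclear-localized β-gal enzyme acceptor and GR fused C-terminally to the enzyme donor fragment; ligand-driven nuclear translocation restores β-gal by complementation. Compounds titrated up to 46 uM final, 2 h at 37 °C; luminescence read.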

[6] = molecular target: Mitogen-activated protein kinase 10 (Mus musculus) (UniProt Q61831); experiment: JNK3 AlphaScreen Assay (AID 530; active means well fitted curve in either direction with a large enough effect, not every such curve was filed as active;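 further: kinase came from lysate of stimulated human HepG2 cells; signal reports phosphorylation of biotinylated GST-cJun 1-79 at Ser73 with 10 µM ATP; on the % scale 0 is the no-effect control and ±100 the full control effect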)
Outline: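 Inhibitors reduce antibody binding to phosphorylated biotin-cJun, lowering AlphaScreen luminescence. Lysates from HepG2 cells pre-activated by IL-1beta plus TNF-alpha supplied JNK3; compounds were titrated.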

[7] = molecular target: 3',5'-cyclic-AMP phosphodiesterase 4B (Homo sapiens) (UniProt Q07343); experiment: qHTS Assay for Inhibitors of PDE-IV (AID 607; active means well fitted activation curve with a large enough effect in the main read-out, with a control signal flat, not every such curve was filed as active; further: % of control where 0% means no effect)
Sequence of 3',5'-cyclic-AMP phosphodiesterase 4B (Homo sapiens) (Q07343 whole entry, looked up): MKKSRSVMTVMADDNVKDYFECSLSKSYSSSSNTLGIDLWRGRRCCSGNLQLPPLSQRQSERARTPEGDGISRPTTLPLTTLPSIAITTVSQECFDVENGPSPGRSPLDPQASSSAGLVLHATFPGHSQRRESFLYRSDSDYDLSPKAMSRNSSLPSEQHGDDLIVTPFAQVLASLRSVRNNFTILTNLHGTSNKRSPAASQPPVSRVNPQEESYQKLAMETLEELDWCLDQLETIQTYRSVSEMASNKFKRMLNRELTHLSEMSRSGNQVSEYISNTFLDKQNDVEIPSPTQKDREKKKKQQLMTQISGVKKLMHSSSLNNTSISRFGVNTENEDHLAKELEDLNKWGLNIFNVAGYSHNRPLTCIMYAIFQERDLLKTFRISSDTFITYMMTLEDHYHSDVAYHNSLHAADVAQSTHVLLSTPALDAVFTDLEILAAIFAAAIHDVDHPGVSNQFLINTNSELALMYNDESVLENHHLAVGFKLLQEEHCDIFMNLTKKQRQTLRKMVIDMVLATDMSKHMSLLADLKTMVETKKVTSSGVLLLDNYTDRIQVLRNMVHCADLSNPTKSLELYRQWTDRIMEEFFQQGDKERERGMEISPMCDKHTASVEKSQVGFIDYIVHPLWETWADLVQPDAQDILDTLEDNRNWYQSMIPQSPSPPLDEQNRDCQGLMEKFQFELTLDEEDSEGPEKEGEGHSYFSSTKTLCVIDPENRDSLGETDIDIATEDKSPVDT
Outline: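 ACTOne HEK293 cells carry a modified cAMP-gated CNG channel and express endogenous PDE4; plated 1000 cells/well, compounds up to 22.9 uM final. Membrane-potential dye fluorescence (ex 535/em 590) was read; parental cells received 10 uM forskolin + 100 uM RO 20-1724.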

[8] = molecular target: Guanine nucleotide-binding protein G(i) subunit alpha-1 (Homo sapiens) (UniProt P63096); experiment: qHTS Assay for Inhibitors of RGS12 GoLoco Motif Activity (Green Fluorophore) (AID 879);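 further: 0% = labeled peptide with Gαi1 and full inhibition = labeled peptide alone without protein; negative values mean loss of peptide binding seen as reduced polarization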
Sequence of Guanine nucleotide-binding protein G(i) subunit alpha-1 (Homo sapiens) (P63096 whole entry, looked up): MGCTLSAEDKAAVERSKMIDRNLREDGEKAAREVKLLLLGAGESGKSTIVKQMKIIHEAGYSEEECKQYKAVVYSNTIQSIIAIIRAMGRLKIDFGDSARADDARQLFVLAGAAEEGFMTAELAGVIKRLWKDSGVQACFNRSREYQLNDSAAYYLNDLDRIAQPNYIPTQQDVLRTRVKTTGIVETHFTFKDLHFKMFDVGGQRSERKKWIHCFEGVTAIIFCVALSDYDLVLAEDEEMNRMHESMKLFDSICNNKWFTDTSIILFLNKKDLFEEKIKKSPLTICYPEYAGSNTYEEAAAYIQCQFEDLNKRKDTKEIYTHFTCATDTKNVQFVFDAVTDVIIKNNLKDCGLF
Outline: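 Fluorescence polarization assay: 50 nM Gαi1 with 10 nM FITC-labeled RGS12 GoLoco peptide in 10 mM Tris pH 7.5, 150 mM NaCl, 0.1 mM GDP, 0.05% NP40, 10 min at room temperature with compound.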

[9] = molecular target: Cytochrome P450 3A4 (Homo sapiens) (UniProt P08684); experiment: qHTS Assay for Inhibitors and Substrates of Cytochrome P450 3A4 (AID 884); further: on the % scale 0 is the no-effect control and ±100 the full control effect; nearly all actives have a fitted effect of over 50% in size
Outline: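 20 nM human CYP3A4 with 25 uM Luciferin-PPXE (at KM) in 200 mM KPO4, preincubated 10 min with compound; NADPH regeneration started a 60 min RT reaction. Luciferin detected by luminescence, normalized to 57 uM ketoconazole as full inhibition.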

[10] = molecular target: Cytochrome P450 2C19 (Homo sapiens) (UniProt P33261); experiment: qHTS Assay for Inhibitors and Substrates of Cytochrome P450 2C19 (AID 899); further: nearly all actives have a fitted effect of over 60% in size; further: potency means the concentration at half of the fitted maximal effect
Outline: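 NADPH-dependent conversion of Luciferin-H EGE (10uM, at KM) by 5nM enzyme in 50mM KPO4, 60 min at 37C following 10 min compound preincubation. Stopped with luciferin detection buffer; luminescence read after 20 min.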

[11] = qHTS Assay for Identification of Small Molecule Agonists for Thrombopoietin (TPO) Signaling Pathway (AID 917); further: on the % scale 0 is the no-effect control and ±100 the full control effect
Outline: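 Activators of TPO signaling were sought in murine Ba/F3 cells transfected with the human receptor, using a luciferase gene driven by the Glycoprotein IIb promoter; 24-hr compound exposure at 37 C alongside 26 pM TPO, in IL-3-free medium.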

[12] = molecular target: Muscarinic acetylcholine receptor M1 (Rattus norvegicus) (UniProt P08482); experiment: qHTS Assay for Antagonists of Acetylcholine Muscarinic M1 Receptor: Kinetic Measurement of Intracellular Calcium Response (AID 943); further: nearly all actives have a fitted effect of over 75% in size
Sequence of Muscarinic acetylcholine receptor M1 (Rattus norvegicus) (P08482 whole entry, looked up): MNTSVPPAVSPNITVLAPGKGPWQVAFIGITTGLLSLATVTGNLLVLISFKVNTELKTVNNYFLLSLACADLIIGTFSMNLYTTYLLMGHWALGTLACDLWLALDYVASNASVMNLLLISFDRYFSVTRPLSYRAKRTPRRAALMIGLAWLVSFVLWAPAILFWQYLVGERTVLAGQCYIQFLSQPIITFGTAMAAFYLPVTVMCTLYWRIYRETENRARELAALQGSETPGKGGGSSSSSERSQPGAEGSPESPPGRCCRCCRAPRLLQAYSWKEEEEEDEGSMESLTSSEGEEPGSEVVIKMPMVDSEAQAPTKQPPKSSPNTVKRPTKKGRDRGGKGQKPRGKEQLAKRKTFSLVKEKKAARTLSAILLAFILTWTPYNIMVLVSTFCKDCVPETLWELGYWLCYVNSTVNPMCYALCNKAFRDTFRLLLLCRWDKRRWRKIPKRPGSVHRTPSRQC
Outline: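 CHO cells expressing rat M1 receptor, Fluo-4 loaded, preincubated 10 min with compound, then stimulated with EC80 carbachol (100 nM final). Kinetic calcium fluorescence over 4 min; response taken as peak over basal signal.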

[13] = molecular target: Muscarinic acetylcholine receptor M1 (Rattus norvegicus) (UniProt P08482); experiment: qHTS Assay for Antagonists of Acetylcholine Muscarinic M1 Receptor: Measurement of IP-One Response (AID 944); further: nearly all actives have a fitted effect of over 75% in size
Outline: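 CHO cells stably expressing rat M1, pretreated 10 min with compound, then stimulated 30 min with carbachol at EC80 (200 nM) in LiCl-containing buffer pH 7.4; IP1 accumulation read by HTRF competition (665/620 nm).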

[14] = molecular target: Pyruvate kinase (Leishmania mexicana) (UniProt Q27686); experiment: qHTS Validation Assay for Inhibitors of Leishmania Mexicana Pyruvate Kinase (AID 945);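 further: 0% = DMSO only neutral control wells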
Outline: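 Compounds are tested as eight-point concentration series. Reactions contain 0.2 nM LmPYK E451W, 0.5 mM PEP, 0.1 mM ADP, 7 mM MgCl2 and 50 mM KCl at pH 7.2, run 1 h at room temperature, then read by PKLight luminescence.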

[15] = molecular target: Alpha-galactosidase (Coffea arabica) (UniProt Q42656); experiment: Counterscreen for Glucocerebrosidase Inhibitors: qHTS Assay for Coffee Bean alpha-Galactosidase at pH 4.5 (AID 957);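 further: plate controls were enzyme alone for no effect and no enzyme for full effect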
Sequence of Alpha-galactosidase (Coffea arabica) (Q42656 whole entry, looked up): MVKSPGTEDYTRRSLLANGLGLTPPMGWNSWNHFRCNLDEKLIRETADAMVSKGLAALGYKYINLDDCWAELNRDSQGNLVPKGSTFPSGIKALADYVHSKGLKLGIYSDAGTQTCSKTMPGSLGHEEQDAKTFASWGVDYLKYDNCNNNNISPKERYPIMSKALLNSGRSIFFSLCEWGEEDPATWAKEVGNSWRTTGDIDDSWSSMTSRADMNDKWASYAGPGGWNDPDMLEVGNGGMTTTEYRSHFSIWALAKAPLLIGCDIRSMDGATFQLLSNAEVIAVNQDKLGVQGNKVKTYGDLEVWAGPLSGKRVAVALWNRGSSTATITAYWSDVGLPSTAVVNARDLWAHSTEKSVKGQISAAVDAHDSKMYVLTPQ
Outline: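 Coffee bean enzyme (2 nM) with 80 uM 4-methylumbelliferyl alpha-D-galactopyranoside in 50 mM citric acid, 0.005% Tween-20, pH 4.5, 20 min at room temperature; compounds 0.7 nM–77 uM. Stopped at pH 10, fluorescence 365/440 nm; AC50 from Hill fits.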

[16] = molecular target: Alpha-galactosidase A (Homo sapiens) (UniProt P06280); experiment: Counterscreen for Glucocerebrosidase Inhibitors: qHTS Assay for Human alpha-Galactosidase at pH 4.5 (AID 992); further: 0% is about no effect
Sequence of Alpha-galactosidase A (Homo sapiens) (P06280 whole entry, looked up): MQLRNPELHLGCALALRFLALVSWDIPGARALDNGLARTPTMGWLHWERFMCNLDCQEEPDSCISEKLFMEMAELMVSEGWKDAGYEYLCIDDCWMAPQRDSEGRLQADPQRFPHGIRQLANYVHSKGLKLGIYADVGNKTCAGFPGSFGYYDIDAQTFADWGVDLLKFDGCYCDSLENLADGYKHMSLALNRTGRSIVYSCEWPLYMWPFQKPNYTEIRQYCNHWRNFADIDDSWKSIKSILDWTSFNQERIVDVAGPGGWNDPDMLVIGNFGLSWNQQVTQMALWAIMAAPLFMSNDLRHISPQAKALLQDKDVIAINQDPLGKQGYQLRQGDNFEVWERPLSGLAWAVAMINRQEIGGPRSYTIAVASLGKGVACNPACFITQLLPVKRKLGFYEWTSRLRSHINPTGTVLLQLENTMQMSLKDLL
Outline: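 Enzyme at 2 nM final was combined with compound (0.7 nM to 77 uM) and 80 uM 4-methylumbelliferyl alpha-D-galactopyranoside in 50 mM citric acid, 0.005% Tween-20, pH 4.5. After 20 min at room temperature, fluorescence was read (Ex 365/Em 440 nm); AC50 came from Hill fits.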

[17] = molecular target: Alpha-galactosidase (Coffea arabica) (UniProt Q42656); experiment: Counterscreen for Glucocerebrosidase Inhibitors: qHTS Assay for Coffee Bean alpha-Galactosidase at pH 5.9 (AID 998);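 further: plate controls were uninhibited enzyme for no effect and no-enzyme basal signal for full effect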
Outline: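 Green coffee bean enzyme (2 nM final) was incubated with compounds (0.7 nM–77 uM) and 4-methylumbelliferyl alpha-D-galactopyranoside (80 uM) in citrate buffer pH 5.9, 20 min at room temperature. High-pH stop; fluorescence 365/440 nm; AC50 from Hill fits.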

[18] = qHTS Assay for Lipid Storage Modulators (AID 1519; calls by dose curve); details: Drosophila S3 cells, BODIPY lipid droplet/cell ratio, laser cytometry, cells loaded with oleic acid
Outline: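 Cells seeded at 5,000 per well were treated with compounds over a concentration series and loaded with oleic acid (400 uM, as added). Lipid droplet fluorescence (488 nm excitation, 500-530 nm channel) was read by laser-scanning cytometry and normalized to 20 uM Triacsin C.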

[19] = molecular target: Ubiquitin carboxyl-terminal hydrolase 1 (Homo sapiens) (UniProt O94782); experiment: Inhibitors of USP1/UAF1: Pilot qHTS (AID 504865);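 further: rhodamine fluorescence freed from ubiquitin-rhodamine substrate followed over time; top concentration of the series differs between compounds; on the % scale 0 is the no-effect control and ±100 the full control effect; nearly all actives have a fitted effect of over 35% in size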
Sequence of Ubiquitin carboxyl-terminal hydrolase 1 (Homo sapiens) (O94782 whole entry, looked up): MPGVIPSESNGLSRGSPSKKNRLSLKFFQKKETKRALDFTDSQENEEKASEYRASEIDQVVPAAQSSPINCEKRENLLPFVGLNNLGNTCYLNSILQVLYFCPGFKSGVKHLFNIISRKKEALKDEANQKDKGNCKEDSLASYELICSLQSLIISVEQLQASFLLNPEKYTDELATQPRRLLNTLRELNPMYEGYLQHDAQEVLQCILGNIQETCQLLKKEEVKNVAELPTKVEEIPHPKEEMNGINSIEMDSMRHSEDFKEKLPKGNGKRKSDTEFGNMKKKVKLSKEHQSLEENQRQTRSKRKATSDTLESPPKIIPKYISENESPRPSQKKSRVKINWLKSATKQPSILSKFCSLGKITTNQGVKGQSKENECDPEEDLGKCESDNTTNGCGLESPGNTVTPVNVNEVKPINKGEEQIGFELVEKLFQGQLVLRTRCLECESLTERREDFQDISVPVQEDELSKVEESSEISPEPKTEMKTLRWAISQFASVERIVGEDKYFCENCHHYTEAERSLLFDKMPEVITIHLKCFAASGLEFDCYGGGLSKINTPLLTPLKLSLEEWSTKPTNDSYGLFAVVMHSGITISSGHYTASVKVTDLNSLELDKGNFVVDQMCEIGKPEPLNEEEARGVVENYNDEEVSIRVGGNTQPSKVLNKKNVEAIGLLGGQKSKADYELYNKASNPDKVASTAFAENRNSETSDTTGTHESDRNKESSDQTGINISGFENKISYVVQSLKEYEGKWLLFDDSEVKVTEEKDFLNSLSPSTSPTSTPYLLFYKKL
Outline: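 1nM USP1/UAF1 + cpd, 15 min RT; start w/ Ub-Rho 150nM final; kinetic FL 480/540 nm, 6 reads q60 s. Buffer 50mM HEPES pH 7.8, 0.5mM EDTA, 1mM TCEP, 0.01% Tween-20, 0.1 mg/ml BSA.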

[20] = molecular target: DNA dC->dU-editing enzyme APOBEC-3G (Homo sapiens) (UniProt Q9HC16); experiment: qHTS for inhibitors of Vif-A3G interactions: Validation (AID 588379); further: 0% is about no effect
Sequence of DNA dC->dU-editing enzyme APOBEC-3G (Homo sapiens) (Q9HC16 whole entry, looked up): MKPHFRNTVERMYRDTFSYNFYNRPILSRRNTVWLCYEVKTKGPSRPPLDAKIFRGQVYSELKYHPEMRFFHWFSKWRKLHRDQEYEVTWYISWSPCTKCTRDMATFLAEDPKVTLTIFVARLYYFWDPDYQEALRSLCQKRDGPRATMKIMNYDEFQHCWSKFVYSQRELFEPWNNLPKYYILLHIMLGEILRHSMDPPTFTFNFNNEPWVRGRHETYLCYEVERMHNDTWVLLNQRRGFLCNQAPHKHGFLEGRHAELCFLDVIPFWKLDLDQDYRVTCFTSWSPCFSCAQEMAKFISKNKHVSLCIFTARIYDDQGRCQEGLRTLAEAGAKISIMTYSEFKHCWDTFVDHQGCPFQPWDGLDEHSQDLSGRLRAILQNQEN
Outline: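 HeLa cells stably expressing Vif and A3G-eYFP, 700 cells/well, incubated overnight at 37 deg C, then exposed to compound overnight at 37 deg C. Inhibition of Vif-mediated degradation read as increased yellow fluorescence (Ex 488/Em 500-530) by laser-scanning cytometry.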

[21] = NFAT Signaling Pathway (AID 444; active means well fitted curve in either direction with a large enough effect, not every such curve was filed as active;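 further: carbachol stimulus at about its EC50 of 1 µM final; on the % scale 0 is the no-effect control and ±100 the full control effect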); details: Jurkat NFAT-bla M1, carbachol, beta-lactamase ratio, 5 h
Outline: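 Jurkat cells carrying an NFAT-driven β-lactamase reporter and co-transfected muscarinic M1 receptor were treated with compound plus carbachol (1 uM final, an EC50 level) for 5 h at 37 °C. CCF4 loading followed for 1 h at RT; 460/530 nm ratio gave %activity.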

[22] = molecular target: Cytochrome P450 2D6 (Homo sapiens) (UniProt P10635); experiment: qHTS Assay for Inhibitors and Substrates of Cytochrome P450 2D6 (AID 891); further: potency means the concentration at half of the fitted maximal effect; nearly all actives have a fitted effect of over 60% in size
Outline: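 Human CYP2D6 (5 nM) with 30 uM Luciferin-ME EGE (at Km) in 100 mM KPO4, compound preincubated 10 min, then NADPH regeneration system for 60 min at room temperature. Luciferin read by luminescence; normalized to 1.43 uM quinidine.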

[23] = measured here: cell count channel max response
[24] = measured here: lipid channel max response

N#Cc1c(Oc2cccc(OS(=O)(=O)CCCC(F)(F)F)c2)cccc1C(F)(F)F
inactive: Potency [1] | Potency [2]

CN(CC(=O)N[C@H](CO)Cc1ccccc1)C(=O)[C@H](CCS(C)=O)NC(=O)[C@@H](N)Cc1ccc(O)cc1 (stereo not given in full) (HELM PEPTIDE1{Y.[CS(=O)CC[C@H](N[*:1])C(=O)[*:2]].[Sar].[OC[C@H](Cc1ccccc1)N[*:1]]}$$$$V2.0)
inactive: activity change, negative = inhibition [1] 16.9% [at 6.83 µM] | activity change, negative = inhibition [2] -13.2% [at 3.88 µM]

N[C@@]1(C(=O)O)CC[C@H](C(=O)O)C1
-9.77% and 22.3% and -1.79%: max response [18, 23]
-7.89% and 39.1% and -2.3%: max response [18, 24]
inactive: Potency [3] | Potency [4] > 46 µM | Potency [5] > 46 µM | outcome [6] | Potency [7] | outcome [8] | Potency [9] | Potency [10] | outcome [11] | Potency [12] | Potency [13] | outcome [14] | outcome [15] | outcome [16] | outcome [17] | activity change, negative = inhibition ([18]; at 57.5 µM (top of the series)) 1.47% and 9.82% and 2.9% | Potency [19] | Potency [20] | Potency [1] | Potency [2]

CC(C)(C)NC[C@H](O)COc1cccc2[nH]c(C#N)cc12
inactive: Potency [1] | Potency [2]

C[C@H](N)C(=O)N[C@@H](C)C(=O)N[C@@H](Cc1ccccc1)C(=O)CCl (HELM PEPTIDE1{A.A.F.[ClC[*:1]]}$$$$V2.0)
inactive: Potency [1] | Potency [2]

CC[N+](CC)(CCCNC1=CC(=O)C(NCCC[N+](CC)(CC)Cc2ccccc2)=CC1=O)Cc1ccccc1
-5.38%: max response [18, 23]
inactive: Potency [4] > 46 µM | Potency [5] > 46 µM | activity change, negative = inhibition ([18]; at 57.5 µM (top of the series)) 3.42% | Potency [1] | Potency [2]
-3.95%: max response [18, 24]

c1ccc2c(c1)OC[C@@H](C1=NCCN1)O2
-5.05%: max response [18, 24]
inactive: Potency [3] | activity change, negative = inhibition ([21]; at 17.2 µM (top of the series)) -9.57% | activity change, negative = inhibition ([21]; at 38 µM (top of the series)) -27.1% | Potency [4] > 46 µM and > 20.6 µM | Potency [5] > 46 µM and > 20.6 µM | outcome [6] | Potency [7] | outcome [8] | Potency [12] | Potency [13] | outcome [14] | outcome [15] | outcome [16] | outcome [17] | activity change, negative = inhibition ([18]; at 25.7 µM (top of the series)) 1.16% | Potency [19] | Potency [20] | Potency [1] | Potency [2]
active: Potency [22] 0.631 µM | Potency [10] 7.94 µM
-0.675%: max response [18, 23]

— PubChem BioAssay (NCATS)
